Measurements from PMC7862700, “An all-to-all approach to the identification of sequence-specific readers for epigenetic DNA modifications on cytosine”.

Legend:
Test in all cases: DAPPL (digital affinity profiling via proximity ligation, sequencing); 10 mM Tris-HCl pH 7.5, 50 mM NaCl, 1 mM DTT, 4% glycerol, room temperature, 30 min; GST-TFs on glutathione beads, 16-mer random dsDNA library, 0.1% formaldehyde crosslink after washing; high values mean tight binding
FLI1 = molecular target: T1, FLI1 (Homo sapiens, UniProt Q01543 1-452); conditions: protein: recombinant; tags: N-terminal GST; dsDNA, one strand shown
T1 sequence: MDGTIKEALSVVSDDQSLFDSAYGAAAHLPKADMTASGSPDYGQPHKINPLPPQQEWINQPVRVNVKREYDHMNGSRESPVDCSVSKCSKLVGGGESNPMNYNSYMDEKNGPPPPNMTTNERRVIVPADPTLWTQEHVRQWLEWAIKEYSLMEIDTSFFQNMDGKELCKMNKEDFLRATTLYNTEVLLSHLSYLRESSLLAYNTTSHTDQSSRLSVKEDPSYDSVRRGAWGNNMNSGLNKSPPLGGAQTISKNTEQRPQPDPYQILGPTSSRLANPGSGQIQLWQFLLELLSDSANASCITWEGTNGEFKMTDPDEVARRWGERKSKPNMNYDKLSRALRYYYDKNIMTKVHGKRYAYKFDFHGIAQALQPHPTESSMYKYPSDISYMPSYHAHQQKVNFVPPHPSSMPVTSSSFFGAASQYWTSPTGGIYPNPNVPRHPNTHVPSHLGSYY
Outline: (§1)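 After expression in yeast as GST fusions, human transcription factors were bound to glutathione beads, DNA-barcoded and mixed with a tag-only sample. The pools were incubated with 200 nmole of a 16-mer random double-stranded DNA library in Tris/NaCl/DTT/glycerol buffer (30 min, room temperature), washed and crosslinked with 0.1% formaldehyde. Proximity ligation with BsaI/T4 ligase ran for 1 h at 37 °C, before PCR amplification and sequencing on an Illumina NextSeq500. Binding signal is a hexamer's read frequency for a factor divided by its frequency for the tag-only sample.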

ELK1 = molecular target: T2, ELK1 (Homo sapiens, UniProt P19419 1-428); conditions: protein: recombinant; tags: N-terminal GST; dsDNA, one strand shown
T2 sequence: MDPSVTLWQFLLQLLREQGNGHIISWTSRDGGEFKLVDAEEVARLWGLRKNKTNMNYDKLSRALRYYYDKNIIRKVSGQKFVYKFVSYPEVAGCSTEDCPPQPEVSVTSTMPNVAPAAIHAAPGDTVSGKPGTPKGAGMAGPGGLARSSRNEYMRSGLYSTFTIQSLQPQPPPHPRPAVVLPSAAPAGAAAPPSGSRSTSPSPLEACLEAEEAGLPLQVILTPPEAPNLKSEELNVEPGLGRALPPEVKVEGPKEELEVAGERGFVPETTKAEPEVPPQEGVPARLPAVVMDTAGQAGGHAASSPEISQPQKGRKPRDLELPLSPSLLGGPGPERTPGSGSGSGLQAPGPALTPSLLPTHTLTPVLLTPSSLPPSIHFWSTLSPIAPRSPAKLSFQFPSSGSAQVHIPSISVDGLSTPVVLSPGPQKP
Outline: as §1

GABPA = molecular target: T3, GABPA (Homo sapiens, UniProt Q06546 1-454); conditions: protein: recombinant; tags: N-terminal GST; dsDNA, one strand shown
T3 sequence: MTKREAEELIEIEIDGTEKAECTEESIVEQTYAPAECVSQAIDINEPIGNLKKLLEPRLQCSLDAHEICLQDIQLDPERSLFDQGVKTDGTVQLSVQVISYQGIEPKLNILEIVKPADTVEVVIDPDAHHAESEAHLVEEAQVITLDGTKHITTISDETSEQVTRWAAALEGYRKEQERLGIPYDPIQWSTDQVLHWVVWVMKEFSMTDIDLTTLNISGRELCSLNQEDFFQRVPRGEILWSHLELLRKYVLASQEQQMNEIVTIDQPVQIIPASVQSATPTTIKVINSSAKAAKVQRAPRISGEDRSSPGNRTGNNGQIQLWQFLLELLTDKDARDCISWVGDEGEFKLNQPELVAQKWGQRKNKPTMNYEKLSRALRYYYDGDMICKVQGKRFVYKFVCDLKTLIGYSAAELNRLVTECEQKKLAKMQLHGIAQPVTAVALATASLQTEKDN
Outline: as §1

ERG = molecular target: T4, ERG (Homo sapiens, UniProt P11308 1-479); conditions: protein: recombinant; tags: N-terminal GST; dsDNA, one strand shown
T4 sequence: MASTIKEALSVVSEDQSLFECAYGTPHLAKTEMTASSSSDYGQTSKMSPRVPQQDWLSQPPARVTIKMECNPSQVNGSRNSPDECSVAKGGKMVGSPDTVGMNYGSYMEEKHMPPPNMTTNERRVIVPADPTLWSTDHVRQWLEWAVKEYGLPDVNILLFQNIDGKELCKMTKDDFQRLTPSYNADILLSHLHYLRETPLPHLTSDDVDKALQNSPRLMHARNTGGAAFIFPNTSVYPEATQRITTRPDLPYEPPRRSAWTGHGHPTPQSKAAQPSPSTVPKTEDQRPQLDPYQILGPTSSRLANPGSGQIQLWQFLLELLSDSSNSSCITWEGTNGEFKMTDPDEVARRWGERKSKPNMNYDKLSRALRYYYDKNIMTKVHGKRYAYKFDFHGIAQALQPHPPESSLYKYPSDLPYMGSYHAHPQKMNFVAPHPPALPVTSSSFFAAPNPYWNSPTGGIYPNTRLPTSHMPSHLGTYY
Outline: as §1

ELF1 = ELF1 (Homo sapiens, UniProt P32519 1-619); conditions: protein: recombinant; tags: N-terminal GST; dsDNA, one strand shown
Chain of ELF1 (P32519 whole entry): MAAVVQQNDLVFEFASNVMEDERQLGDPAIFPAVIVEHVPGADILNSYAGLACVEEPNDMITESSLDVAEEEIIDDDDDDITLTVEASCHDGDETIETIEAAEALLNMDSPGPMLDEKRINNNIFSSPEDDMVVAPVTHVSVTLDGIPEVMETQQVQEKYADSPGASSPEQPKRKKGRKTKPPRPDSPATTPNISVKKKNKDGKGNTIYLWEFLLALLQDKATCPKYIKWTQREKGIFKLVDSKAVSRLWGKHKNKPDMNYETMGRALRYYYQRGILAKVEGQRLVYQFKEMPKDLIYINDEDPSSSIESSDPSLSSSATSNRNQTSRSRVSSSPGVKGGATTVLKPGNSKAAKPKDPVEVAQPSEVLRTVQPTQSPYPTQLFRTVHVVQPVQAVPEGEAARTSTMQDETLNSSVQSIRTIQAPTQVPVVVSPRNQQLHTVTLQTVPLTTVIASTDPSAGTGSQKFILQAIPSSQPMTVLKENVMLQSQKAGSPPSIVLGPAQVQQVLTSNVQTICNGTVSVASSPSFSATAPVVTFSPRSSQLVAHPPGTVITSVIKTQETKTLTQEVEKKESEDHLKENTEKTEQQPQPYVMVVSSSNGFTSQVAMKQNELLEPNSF
Outline: as §1

EHF = molecular target: T5, EHF (Homo sapiens, UniProt Q9NZC4 1-300); conditions: protein: recombinant; tags: N-terminal GST; dsDNA, one strand shown
T5 sequence: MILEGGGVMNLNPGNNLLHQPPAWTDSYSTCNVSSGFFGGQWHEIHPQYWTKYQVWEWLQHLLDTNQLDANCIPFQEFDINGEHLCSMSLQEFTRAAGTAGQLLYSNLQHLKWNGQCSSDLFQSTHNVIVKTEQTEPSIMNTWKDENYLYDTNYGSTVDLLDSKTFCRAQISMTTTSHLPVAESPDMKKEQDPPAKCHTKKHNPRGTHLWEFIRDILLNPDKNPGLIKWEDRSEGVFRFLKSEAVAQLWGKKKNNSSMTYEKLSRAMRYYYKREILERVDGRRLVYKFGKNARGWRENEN
Outline: as §1

SPI1 = SPI1 (Homo sapiens, UniProt P17947 1-270); conditions: protein: recombinant; tags: N-terminal GST; dsDNA, one strand shown
Outline: as §1

SPIB = SPIB (Homo sapiens, UniProt Q01892 1-262); conditions: protein: recombinant; tags: N-terminal GST; dsDNA, one strand shown
Chain of SPIB (Q01892 whole entry): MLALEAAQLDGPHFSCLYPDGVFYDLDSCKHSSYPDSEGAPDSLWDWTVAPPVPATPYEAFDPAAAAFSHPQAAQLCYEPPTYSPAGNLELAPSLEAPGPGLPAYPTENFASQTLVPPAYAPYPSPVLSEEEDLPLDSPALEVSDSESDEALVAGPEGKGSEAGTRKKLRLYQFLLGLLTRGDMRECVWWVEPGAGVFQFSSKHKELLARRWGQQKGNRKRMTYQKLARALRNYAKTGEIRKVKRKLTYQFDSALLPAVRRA
Outline: as §1

ELK3 = molecular target: T6, ELK3 (Homo sapiens, UniProt P41970 1-407); conditions: protein: recombinant; tags: N-terminal GST; dsDNA, one strand shown
T6 sequence: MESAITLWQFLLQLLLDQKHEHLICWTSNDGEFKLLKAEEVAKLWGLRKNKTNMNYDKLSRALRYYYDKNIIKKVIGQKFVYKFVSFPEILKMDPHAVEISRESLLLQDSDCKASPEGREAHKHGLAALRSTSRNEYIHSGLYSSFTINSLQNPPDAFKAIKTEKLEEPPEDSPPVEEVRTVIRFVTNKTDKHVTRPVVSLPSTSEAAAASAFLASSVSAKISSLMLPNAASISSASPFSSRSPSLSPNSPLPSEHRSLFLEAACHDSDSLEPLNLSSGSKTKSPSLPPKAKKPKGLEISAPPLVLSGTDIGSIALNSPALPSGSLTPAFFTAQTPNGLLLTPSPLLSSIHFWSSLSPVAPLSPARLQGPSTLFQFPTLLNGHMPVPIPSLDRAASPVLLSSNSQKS
Outline: as §1

FEV = molecular target: T7, FEV (Homo sapiens, UniProt Q99581 1-238); conditions: protein: recombinant; tags: N-terminal GST; dsDNA, one strand shown
T7 sequence: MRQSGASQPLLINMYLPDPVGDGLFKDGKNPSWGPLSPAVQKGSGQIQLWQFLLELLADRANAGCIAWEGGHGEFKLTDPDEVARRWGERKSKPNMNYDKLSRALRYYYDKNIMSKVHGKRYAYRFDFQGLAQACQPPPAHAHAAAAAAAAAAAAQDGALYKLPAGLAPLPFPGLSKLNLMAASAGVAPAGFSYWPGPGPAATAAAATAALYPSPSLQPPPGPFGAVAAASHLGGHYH
Outline: as §1

ETV5 = ETV5 (Homo sapiens, UniProt P41161 1-510); conditions: protein: recombinant; tags: N-terminal GST; dsDNA, one strand shown
Chain of ETV5 (P41161 whole entry): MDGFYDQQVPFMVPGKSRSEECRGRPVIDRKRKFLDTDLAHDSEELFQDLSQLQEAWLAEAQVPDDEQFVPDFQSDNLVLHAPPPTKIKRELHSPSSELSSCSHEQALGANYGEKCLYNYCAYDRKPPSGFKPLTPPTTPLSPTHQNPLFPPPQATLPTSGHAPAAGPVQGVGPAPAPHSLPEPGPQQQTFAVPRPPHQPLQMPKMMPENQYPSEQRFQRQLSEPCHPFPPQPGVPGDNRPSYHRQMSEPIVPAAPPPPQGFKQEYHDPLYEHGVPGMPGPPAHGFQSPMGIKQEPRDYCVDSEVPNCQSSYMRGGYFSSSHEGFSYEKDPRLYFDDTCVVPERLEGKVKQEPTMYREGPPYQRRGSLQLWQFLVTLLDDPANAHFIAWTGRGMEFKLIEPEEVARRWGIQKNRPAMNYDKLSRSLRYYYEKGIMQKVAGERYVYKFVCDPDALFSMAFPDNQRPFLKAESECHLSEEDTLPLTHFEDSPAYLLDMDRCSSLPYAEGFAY
Outline: as §1

HSF1 = HSF1 (Homo sapiens, UniProt Q00613 1-529); conditions: protein: recombinant; tags: N-terminal GST; chain copies: 3; dsDNA, one strand shown
Chain of HSF1 (Q00613 whole entry): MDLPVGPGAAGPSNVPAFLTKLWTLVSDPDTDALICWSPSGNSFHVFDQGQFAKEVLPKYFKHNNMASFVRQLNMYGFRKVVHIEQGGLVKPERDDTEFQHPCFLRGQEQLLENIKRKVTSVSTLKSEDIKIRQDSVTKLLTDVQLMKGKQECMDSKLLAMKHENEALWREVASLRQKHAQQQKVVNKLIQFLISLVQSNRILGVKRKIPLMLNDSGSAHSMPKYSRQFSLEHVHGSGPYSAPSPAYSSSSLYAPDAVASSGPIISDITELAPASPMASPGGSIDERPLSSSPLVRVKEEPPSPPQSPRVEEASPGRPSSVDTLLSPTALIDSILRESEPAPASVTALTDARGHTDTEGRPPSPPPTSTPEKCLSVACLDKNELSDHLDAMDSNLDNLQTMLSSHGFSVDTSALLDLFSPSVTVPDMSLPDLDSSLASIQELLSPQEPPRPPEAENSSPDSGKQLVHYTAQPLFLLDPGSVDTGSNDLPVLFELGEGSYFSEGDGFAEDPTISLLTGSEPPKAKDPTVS
Outline: as §1

SPIC = molecular target: T8, SPIC (Homo sapiens, UniProt Q8N5J4 1-248); conditions: protein: recombinant; tags: N-terminal GST; dsDNA, one strand shown
T8 sequence: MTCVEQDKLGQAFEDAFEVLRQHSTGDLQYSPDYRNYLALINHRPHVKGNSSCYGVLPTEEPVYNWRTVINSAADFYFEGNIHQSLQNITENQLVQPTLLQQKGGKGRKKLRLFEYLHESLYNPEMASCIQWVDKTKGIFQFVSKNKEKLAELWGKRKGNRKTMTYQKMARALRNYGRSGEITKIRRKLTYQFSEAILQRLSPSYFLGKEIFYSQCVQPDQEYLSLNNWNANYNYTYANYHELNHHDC
Outline: as §1

ELF4 = ELF4 (Homo sapiens, UniProt Q99607 1-663); conditions: protein: recombinant; tags: N-terminal GST; dsDNA, one strand shown
Chain of ELF4 (Q99607 whole entry): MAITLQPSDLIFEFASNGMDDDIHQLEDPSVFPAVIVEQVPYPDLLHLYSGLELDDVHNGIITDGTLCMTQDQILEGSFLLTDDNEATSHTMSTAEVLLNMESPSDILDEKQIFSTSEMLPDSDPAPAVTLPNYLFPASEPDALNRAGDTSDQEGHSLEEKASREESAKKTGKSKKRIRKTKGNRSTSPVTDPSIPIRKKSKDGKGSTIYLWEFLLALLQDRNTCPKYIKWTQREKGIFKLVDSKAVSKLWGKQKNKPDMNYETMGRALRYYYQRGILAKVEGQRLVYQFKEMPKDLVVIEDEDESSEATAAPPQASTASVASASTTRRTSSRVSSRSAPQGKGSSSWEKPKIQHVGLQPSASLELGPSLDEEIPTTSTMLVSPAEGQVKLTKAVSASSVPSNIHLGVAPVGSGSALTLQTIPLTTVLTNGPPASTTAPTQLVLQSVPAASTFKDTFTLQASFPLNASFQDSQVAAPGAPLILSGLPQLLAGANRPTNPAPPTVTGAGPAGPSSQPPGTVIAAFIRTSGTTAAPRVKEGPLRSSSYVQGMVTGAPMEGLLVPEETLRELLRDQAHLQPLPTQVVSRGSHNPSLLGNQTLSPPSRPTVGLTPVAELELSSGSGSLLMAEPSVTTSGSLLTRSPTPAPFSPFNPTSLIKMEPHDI
Outline: as §1

ELK4 = molecular target: T9, ELK4 (Homo sapiens, UniProt P28324-2 1-405); conditions: protein: recombinant; tags: N-terminal GST; dsDNA, one strand shown
T9 sequence: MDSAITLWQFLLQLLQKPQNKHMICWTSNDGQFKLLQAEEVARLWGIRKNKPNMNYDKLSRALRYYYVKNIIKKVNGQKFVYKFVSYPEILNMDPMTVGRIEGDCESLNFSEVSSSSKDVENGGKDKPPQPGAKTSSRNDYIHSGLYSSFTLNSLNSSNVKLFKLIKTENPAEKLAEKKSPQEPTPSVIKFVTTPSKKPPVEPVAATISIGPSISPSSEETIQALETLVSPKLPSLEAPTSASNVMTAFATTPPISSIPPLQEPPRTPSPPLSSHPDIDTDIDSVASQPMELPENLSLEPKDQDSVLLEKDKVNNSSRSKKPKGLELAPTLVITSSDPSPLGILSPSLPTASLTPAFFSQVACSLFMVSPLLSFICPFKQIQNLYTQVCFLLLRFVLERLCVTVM
Outline: as §1

ETV2 = molecular target: T10, ETV2 (Homo sapiens, UniProt O00321 1-342); conditions: protein: recombinant; tags: N-terminal GST; dsDNA, one strand shown
T10 sequence: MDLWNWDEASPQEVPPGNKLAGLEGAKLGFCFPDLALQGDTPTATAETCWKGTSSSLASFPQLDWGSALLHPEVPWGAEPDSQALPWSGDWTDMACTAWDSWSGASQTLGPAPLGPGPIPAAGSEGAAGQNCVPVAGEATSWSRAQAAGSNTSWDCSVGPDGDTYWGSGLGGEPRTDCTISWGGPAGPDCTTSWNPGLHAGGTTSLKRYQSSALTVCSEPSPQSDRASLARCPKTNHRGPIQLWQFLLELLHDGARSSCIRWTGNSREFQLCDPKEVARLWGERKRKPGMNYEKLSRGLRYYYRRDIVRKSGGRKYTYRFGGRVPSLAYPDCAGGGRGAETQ
Outline: as §1

ELF3 = molecular target: T11, ELF3 (Homo sapiens, UniProt P78545 1-371); conditions: protein: recombinant; tags: N-terminal GST; dsDNA, one strand shown
T11 sequence: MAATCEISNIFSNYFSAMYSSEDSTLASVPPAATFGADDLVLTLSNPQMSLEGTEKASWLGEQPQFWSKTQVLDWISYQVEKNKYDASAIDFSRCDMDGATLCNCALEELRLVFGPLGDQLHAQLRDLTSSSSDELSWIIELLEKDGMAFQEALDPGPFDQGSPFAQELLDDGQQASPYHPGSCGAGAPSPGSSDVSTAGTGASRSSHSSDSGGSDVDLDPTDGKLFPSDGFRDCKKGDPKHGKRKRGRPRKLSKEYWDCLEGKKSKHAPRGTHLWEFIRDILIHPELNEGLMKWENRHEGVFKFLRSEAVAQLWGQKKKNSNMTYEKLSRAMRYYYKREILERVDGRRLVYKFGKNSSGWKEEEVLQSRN
Outline: as §1

CRX = CRX (Homo sapiens, UniProt O43186 1-299); conditions: protein: recombinant; tags: N-terminal GST; dsDNA, one strand shown
Chain of CRX (O43186 whole entry): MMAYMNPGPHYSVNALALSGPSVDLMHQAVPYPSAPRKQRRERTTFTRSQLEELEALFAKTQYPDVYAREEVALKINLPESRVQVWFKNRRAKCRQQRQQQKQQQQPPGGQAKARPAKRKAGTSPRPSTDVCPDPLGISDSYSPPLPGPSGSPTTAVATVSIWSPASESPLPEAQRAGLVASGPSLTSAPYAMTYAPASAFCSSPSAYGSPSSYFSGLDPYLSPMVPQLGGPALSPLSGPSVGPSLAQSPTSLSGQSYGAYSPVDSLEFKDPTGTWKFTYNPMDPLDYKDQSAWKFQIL
Outline: as §1

ETV1 = ETV1 (Homo sapiens, UniProt P50549 1-477); conditions: protein: recombinant; tags: N-terminal GST; dsDNA, one strand shown
Chain of ETV1 (P50549 whole entry): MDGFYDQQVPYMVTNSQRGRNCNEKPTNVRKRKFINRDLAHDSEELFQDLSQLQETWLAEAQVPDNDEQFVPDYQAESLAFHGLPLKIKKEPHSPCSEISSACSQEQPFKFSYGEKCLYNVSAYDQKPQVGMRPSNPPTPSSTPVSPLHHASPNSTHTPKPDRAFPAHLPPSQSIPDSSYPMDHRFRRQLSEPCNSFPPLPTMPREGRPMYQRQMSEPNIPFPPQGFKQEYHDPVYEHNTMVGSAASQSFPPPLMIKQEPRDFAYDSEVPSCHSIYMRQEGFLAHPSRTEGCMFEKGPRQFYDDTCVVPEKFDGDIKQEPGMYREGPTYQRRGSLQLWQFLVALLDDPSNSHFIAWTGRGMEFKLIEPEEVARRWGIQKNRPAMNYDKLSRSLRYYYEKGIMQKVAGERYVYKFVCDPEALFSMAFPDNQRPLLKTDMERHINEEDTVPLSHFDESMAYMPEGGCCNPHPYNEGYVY
Outline: as §1

ACGAAA was tested. Which binding signal (FLI1) did it give?
The binding signal was 1.2 fold enrichment (6-mer frequency, TF over GST control).

What about the binding signal (ELK1) of the same sequence?
Its binding signal is 1.12 fold enrichment (6-mer frequency, TF over GST control).

And the binding signal (GABPA)?
The binding signal was 1.15 fold enrichment (6-mer frequency, TF over GST control).

What about the binding signal (ERG) of the same sequence?
The binding signal was 1.14 fold enrichment (6-mer frequency, TF over GST control).

What about the binding signal (ELF1) of the same sequence?
The binding signal was 1.13 fold enrichment (6-mer frequency, TF over GST control).

And the binding signal (EHF)?
The binding signal was 1.19 fold enrichment (6-mer frequency, TF over GST control).

What about the binding signal (SPI1) of the same sequence?
Its binding signal is 1.14 fold enrichment (6-mer frequency, TF over GST control).

And the binding signal (SPIB)?
Its binding signal is 1.16 fold enrichment (6-mer frequency, TF over GST control).

What about the binding signal (ELK3) of the same sequence?
The binding signal was 1.07 fold enrichment (6-mer frequency, TF over GST control).

What about the binding signal (FEV) of the same sequence?
Its binding signal is 1.15 fold enrichment (6-mer frequency, TF over GST control).

And the binding signal (ETV5)?
The binding signal was 1.15 fold enrichment (6-mer frequency, TF over GST control).

And the binding signal (HSF1)?
Its binding signal is 1.44 fold enrichment (6-mer frequency, TF over GST control).

And the binding signal (SPIC)?
The binding signal was 1.02 fold enrichment (6-mer frequency, TF over GST control).

And the binding signal (ELF4)?
The binding signal was 1.16 fold enrichment (6-mer frequency, TF over GST control).

What about the binding signal (ELK4) of the same sequence?
Its binding signal is 1.24 fold enrichment (6-mer frequency, TF over GST control).

And the binding signal (ETV2)?
Its binding signal is 1.13 fold enrichment (6-mer frequency, TF over GST control).

What about the binding signal (ELF3) of the same sequence?
The binding signal was 1.19 fold enrichment (6-mer frequency, TF over GST control).

And the binding signal (CRX)?
Its binding signal is 1.09 fold enrichment (6-mer frequency, TF over GST control).

What about the binding signal (ETV1) of the same sequence?
The binding signal was 1.12 fold enrichment (6-mer frequency, TF over GST control).
